# Results reported in article PMC7862700, “An all-to-all approach to the identification of sequence-specific readers for epigenetic DNA modifications on cytosine”.
# Columns and labels:
# Assay in all cases: DAPPL (digital affinity profiling via proximity ligation, sequencing); 10 mM Tris-HCl pH 7.5, 50 mM NaCl, 1 mM DTT, 4% glycerol, room temperature, 30 min; GST-TFs on glutathione beads, 16-mer random dsDNA library, 0.1% formaldehyde crosslink after washing; high values mean tight binding
# Settings in all cases: protein: recombinant; tags: N-terminal GST; dsDNA, one strand shown
# ELK1 = target: T1, ELK1 (Homo sapiens, UniProt P19419 1-428)
# T1 sequence: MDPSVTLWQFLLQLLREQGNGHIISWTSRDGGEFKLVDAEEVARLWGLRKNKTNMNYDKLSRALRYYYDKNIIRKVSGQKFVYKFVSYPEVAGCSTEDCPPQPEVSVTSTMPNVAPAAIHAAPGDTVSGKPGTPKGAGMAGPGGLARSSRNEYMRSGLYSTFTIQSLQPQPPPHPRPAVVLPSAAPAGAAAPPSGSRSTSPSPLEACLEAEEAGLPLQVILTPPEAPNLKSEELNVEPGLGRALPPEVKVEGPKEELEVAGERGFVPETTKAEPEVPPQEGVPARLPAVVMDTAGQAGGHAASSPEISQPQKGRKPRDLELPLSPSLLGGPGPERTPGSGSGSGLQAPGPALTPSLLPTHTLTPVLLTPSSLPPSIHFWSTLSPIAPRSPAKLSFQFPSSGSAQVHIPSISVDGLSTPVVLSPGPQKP
# Outline: (§1)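 A tag-only sample was pooled with DNA-barcoded human transcription factors that had been expressed in yeast as GST fusions and captured on glutathione beads. The pools were incubated for 30 min at room temperature with 200 nmole of a random double-stranded 16-mer DNA library in Tris/NaCl/DTT/glycerol buffer, then washed, crosslinked with 0.1% formaldehyde, proximity-ligated (BsaI/T4 ligase, 1 h, 37 °C), PCR-amplified and sequenced on an Illumina NextSeq500. Binding signal is each hexamer's read frequency for a factor divided by its frequency for the tag-only sample.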
# SPIB = SPIB (Homo sapiens, UniProt Q01892 1-262)
# Chain of SPIB (Q01892 whole entry): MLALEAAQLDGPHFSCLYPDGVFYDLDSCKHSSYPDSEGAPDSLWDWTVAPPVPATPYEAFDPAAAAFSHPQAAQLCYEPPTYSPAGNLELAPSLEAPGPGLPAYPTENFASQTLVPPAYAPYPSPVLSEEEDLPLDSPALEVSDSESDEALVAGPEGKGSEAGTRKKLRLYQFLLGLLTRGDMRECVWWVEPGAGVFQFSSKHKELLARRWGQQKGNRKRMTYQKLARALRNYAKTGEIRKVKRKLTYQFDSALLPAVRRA
# Outline: as §1
# ETV5 = ETV5 (Homo sapiens, UniProt P41161 1-510)
# Chain of ETV5 (P41161 whole entry): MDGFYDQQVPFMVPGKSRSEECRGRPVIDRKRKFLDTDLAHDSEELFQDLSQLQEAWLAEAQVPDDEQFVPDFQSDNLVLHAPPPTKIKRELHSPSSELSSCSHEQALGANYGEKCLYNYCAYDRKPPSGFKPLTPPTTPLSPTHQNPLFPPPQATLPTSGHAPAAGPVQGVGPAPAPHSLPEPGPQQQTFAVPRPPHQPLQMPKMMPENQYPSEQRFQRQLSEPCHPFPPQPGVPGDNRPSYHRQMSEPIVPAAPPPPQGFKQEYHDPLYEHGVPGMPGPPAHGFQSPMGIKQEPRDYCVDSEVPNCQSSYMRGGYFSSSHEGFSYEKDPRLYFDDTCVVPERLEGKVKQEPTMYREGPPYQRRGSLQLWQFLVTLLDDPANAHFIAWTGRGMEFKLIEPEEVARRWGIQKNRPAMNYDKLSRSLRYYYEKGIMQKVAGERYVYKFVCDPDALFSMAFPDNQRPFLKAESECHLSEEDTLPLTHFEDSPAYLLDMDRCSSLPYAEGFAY
# Outline: as §1
# ELF4 = ELF4 (Homo sapiens, UniProt Q99607 1-663)
# Chain of ELF4 (Q99607 whole entry): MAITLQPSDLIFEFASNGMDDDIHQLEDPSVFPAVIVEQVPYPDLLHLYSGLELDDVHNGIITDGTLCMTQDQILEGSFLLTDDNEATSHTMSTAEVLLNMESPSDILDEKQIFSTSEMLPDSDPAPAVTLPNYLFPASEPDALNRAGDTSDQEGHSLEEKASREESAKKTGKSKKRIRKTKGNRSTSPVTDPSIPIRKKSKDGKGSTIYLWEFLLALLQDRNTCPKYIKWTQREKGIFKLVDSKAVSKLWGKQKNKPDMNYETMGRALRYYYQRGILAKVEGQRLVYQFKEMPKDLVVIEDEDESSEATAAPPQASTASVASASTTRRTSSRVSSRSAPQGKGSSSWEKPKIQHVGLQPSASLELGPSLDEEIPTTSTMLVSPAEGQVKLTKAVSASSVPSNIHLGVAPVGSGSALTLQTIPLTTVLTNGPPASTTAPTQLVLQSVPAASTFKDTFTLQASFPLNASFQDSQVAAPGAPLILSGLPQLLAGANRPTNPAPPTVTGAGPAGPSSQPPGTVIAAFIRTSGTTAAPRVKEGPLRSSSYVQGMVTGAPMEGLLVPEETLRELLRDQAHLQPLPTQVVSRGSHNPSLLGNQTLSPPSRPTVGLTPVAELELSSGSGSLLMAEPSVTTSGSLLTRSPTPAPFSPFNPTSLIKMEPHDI
# Outline: as §1
# ELK4 = target: T2, ELK4 (Homo sapiens, UniProt P28324-2 1-405)
# T2 sequence: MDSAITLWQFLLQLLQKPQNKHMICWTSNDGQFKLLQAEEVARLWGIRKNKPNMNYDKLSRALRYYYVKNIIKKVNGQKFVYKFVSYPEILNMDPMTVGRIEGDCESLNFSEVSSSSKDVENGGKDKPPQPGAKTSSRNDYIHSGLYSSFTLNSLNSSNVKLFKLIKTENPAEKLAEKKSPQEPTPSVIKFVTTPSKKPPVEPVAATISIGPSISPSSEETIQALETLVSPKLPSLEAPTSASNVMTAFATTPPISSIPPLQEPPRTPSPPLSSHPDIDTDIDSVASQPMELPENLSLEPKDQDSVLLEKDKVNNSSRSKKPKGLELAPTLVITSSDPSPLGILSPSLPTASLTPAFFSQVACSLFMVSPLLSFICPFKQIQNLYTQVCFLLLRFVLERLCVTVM
# Outline: as §1
# ETV2 = target: T3, ETV2 (Homo sapiens, UniProt O00321 1-342)
# T3 sequence: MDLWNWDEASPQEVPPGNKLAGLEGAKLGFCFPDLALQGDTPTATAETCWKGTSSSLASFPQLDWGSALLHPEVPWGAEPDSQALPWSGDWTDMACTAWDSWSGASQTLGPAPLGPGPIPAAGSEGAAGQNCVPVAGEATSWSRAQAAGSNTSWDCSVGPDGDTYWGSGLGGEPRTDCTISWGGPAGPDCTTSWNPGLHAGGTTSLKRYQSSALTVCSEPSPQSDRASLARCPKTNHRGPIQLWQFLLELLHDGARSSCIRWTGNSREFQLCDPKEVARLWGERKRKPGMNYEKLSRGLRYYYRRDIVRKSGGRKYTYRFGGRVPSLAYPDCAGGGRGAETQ
# Outline: as §1
# ERF = target: T4, ERF (Homo sapiens, UniProt P50548 1-548)
# T4 sequence: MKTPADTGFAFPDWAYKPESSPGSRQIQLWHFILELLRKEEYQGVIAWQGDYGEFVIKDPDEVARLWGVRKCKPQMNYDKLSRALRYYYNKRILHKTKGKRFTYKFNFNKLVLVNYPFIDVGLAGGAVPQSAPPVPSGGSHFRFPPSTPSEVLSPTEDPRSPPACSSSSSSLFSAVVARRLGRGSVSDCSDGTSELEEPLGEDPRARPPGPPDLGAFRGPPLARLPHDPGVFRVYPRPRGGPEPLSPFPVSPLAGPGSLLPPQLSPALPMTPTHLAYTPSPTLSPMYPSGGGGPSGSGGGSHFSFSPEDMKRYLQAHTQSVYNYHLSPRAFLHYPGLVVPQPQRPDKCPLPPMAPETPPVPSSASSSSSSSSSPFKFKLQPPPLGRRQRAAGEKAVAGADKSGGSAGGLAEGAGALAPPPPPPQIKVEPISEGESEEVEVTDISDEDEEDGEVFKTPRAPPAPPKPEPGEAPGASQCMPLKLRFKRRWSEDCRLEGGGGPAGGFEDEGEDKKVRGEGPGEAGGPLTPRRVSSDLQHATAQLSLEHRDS
# Outline: as §1
# ETS2 = target: T5, ETS2 (Homo sapiens, UniProt P15036 1-469)
# T5 sequence: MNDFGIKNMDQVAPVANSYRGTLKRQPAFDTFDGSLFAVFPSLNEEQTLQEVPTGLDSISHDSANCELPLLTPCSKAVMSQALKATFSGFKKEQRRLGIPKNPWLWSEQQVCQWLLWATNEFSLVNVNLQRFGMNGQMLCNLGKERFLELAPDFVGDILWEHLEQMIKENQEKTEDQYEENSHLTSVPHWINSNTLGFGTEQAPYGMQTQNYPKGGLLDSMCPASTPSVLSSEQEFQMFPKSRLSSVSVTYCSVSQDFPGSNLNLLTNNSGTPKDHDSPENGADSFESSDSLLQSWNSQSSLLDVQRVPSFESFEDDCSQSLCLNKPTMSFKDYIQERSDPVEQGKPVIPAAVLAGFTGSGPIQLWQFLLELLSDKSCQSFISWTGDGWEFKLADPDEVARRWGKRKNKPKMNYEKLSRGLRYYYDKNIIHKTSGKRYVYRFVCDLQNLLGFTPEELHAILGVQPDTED
# Outline: as §1
# ETV3 = target: T6, ETV3 (Homo sapiens, UniProt P41162-2 1-143)
# T6 sequence: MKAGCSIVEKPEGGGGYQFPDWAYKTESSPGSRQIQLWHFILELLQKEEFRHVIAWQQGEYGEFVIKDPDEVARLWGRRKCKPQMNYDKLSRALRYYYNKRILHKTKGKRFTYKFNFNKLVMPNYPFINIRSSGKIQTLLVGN
# Outline: as §1
# ETV6 = ETV6 (Homo sapiens, UniProt P41212 1-452)
# Chain of ETV6 (P41212 whole entry): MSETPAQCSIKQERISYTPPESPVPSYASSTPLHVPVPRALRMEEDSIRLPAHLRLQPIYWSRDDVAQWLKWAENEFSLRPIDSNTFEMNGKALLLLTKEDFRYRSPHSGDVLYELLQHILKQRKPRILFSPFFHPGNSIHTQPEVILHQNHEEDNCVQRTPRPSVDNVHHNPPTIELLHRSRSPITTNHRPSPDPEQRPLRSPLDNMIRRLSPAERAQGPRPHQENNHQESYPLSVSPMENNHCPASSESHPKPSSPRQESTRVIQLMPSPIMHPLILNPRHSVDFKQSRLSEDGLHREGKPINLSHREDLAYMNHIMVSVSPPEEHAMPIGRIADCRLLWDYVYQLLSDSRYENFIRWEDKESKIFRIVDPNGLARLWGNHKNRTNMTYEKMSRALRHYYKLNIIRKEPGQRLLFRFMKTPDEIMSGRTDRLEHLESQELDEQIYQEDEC
# Outline: as §1
sequence,measurement,setting,value
TGTGCG,binding signal,ELK1,"1.08 fold enrichment (6-mer frequency, TF over GST control)"
same,binding signal,SPIB,"1.01 fold enrichment (6-mer frequency, TF over GST control)"
same,binding signal,ETV5,"1.04 fold enrichment (6-mer frequency, TF over GST control)"
same,binding signal,ELF4,"1.01 fold enrichment (6-mer frequency, TF over GST control)"
same,binding signal,ELK4,"1.14 fold enrichment (6-mer frequency, TF over GST control)"
same,binding signal,ETV2,"1.2 fold enrichment (6-mer frequency, TF over GST control)"
same,binding signal,ERF,"1.06 fold enrichment (6-mer frequency, TF over GST control)"
same,binding signal,ETS2,"1.05 fold enrichment (6-mer frequency, TF over GST control)"
same,binding signal,ETV3,"1.04 fold enrichment (6-mer frequency, TF over GST control)"
same,binding signal,ETV6,"1.06 fold enrichment (6-mer frequency, TF over GST control)"
